An excerpt weighted towards active compounds, which were near 7.3% of everything screened.
FMDV inh: High Throughput Screening for Foot and Mouth Disease Virus Antivirals | FMDV antiviral cell-based qHTS | 410,000 tested, 1.2% active | Potency, µM (highest dose often 57.9 µM), most hits filed as inhibitors; calls by dose curve; tested in HEK293T cells; note: read-out not given here; nearly all actives have a fitted effect of over 45% in size
HCMV antiviral: qHTS Assay for inhibitors of the human cytomegalovirus (HCMV); HFF cells, HCMV-luciferase reporter, 72 h; stronger effect = lower value; activity change, negative = inhibition, % at 57.5 µM; 410,000 tested, 4.5% active; AID 1259415, 2018; in the data active = activity change below about -60%; inconclusive = no clear call, values can overlap the other calls; inactive = above about -39%
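Compounds were evaluated in HFFs infected with an HCMV luciferase reporter virus (MOI 1 PFU/cell). Luciferase in lysates collected 72 h post infection served as the replication measure.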
VACV Venus inh: qHTS for Stage-Specific Inhibitors of Vaccinia Orthopoxvirus: Venus Reporter Primary qHTS. 330,000 tested, 0.46% active. Potency, µM (highest dose often 36.5 µM), actives largely listed as inhibitors. Vaccinia virus Venus reporter expression, fluorescence; calls by dose curve; tested in A549 cells; note: nearly all actives have a fitted effect of over 30% in size
Vaccinia mCherry: qHTS for Stage-Specific Inhibitors of Vaccinia Orthopoxvirus: mCherry Reporter Primary qHTS | Vaccinia virus mCherry reporter infection, fluorescence | Potency, µM (highest dose often 36.5 µM), usual class: inhibitors | 310,000 tested, 0.63% active | AID 720579, 2013; calls by dose curve; tested in A549 cells; note: nearly all actives have a fitted effect of over 35% in size
HCV inhibitor: qHTS Assay for Inhibitors of Hepatitis C Virus (HCV); 340,000 tested, 3.4% active; Potency, µM (titrated, usually from 41.8 µM), most hits filed as inhibitors; Huh7.5.1 HCVcc-Cre infection, luciferase reporter, 44 h; active = well fitted inhibition curve with a large enough effect; inconclusive = small, poorly fitted or top-dose-only effect, or another doubt; inactive = no such curve, though single readings can be large or run the other way
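Reporter virus HCVcc-Cre (~0.5 moi) infects cells exposed to compound; seeding density 1,000 cells/well with 4 h settling beforehand. Luminescence, 15 sec read, taken 44 h post-infection following a 15 min RT substrate incubation.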
A number is an active result; [ ] = remark or other dose.

How did Cn1nc(C(F)(F)F)c(/C=N/OC(=O)c2ccccc2Cl)c1SCc1ccc(Cl)cc1 do in these assays?
FMDV inh: inactive; HCMV antiviral: inconclusive; HCV inhibitor: inconclusive

How did CCC(C)n1cnc2c(c1=O)c1nc3ccccc3nc1n2Cc1ccc(OC)cc1 (configuration not stated) do in these assays?
FMDV inh: inactive; HCMV antiviral: -75.2; VACV Venus inh: inactive; Vaccinia mCherry: inactive; HCV inhibitor: inconclusive

Results for COc1cccc(NC(=O)NCc2c(-c3ccccc3)noc2C)c1 ?
FMDV inh: inactive; HCMV antiviral: inactive; VACV Venus inh: inactive; Vaccinia mCherry: inactive; HCV inhibitor: inactive

Results for CC(=O)NCC1CCCN(C(=O)c2oc3c(F)cccc3c2C)C1 (configuration not stated) ?
FMDV inh: inactive; HCMV antiviral: -101; HCV inhibitor: inactive

Results for Cc1ccc(-c2nnc(SCC(=O)NC3CCCC3)nc2-c2ccc(C)cc2)cc1 ?
FMDV inh: inactive; HCMV antiviral: inactive; VACV Venus inh: inactive; Vaccinia mCherry: inactive

What do the screens show for `Cc1csc(=O)n1CC(=O)OCC(=O)Nc1ccc(F)c(F)c1F`?
FMDV inh: inactive; HCMV antiviral: inactive; VACV Venus inh: inactive; Vaccinia mCherry: inactive

Results for COc1ccc2occ(C(C)=O)c2c1 ?
HCMV antiviral: inactive; VACV Venus inh: inactive; Vaccinia mCherry: inactive; HCV inhibitor: inactive

Results for CC(C)NC(=O)c1ccc(-n2c(=S)[nH]c3ccccc3c2=O)cc1 ?
HCMV antiviral: -84

How did CCCCN1CCc2c(c3ccccc3n2Cc2ccccc2)C1 do in these assays?
FMDV inh: inactive; HCMV antiviral: inconclusive; HCV inhibitor: inconclusive

Results for Cc1cc(Nc2cccc(Cl)c2)nc2ccc(NC(=O)c3cccnc3)cc12 ?
FMDV inh: inconclusive; HCMV antiviral: -98.1; VACV Venus inh: inactive; Vaccinia mCherry: inactive

Results for COc1ccccc1CCNc1ncnc2sc(C(=O)N3CCCN(C=O)CC3)c(C)c12 ?
FMDV inh: inactive; VACV Venus inh: inactive; Vaccinia mCherry: inactive

Results for CC(C)(C)OC(=O)N1CCC(c2c(C(=O)NCc3ccc4c(c3)OCO4)cnn2-c2ccccc2Cl)CC1 ?
FMDV inh: inactive; HCMV antiviral: inactive; VACV Venus inh: inactive; Vaccinia mCherry: inactive

What do the screens show for `Cc1ccc(Nc2cc(C(=O)NCCCN3CCOCC3)c3ccccc3n2)cc1C`?
FMDV inh: inactive; HCMV antiviral: inactive; VACV Venus inh: inactive[7.34 µM]; Vaccinia mCherry: inactive[7.34 µM]; HCV inhibitor: 22.4µM

Results for NC(CSC(c1ccccc1)(c1ccccc1)c1ccc2c(c1)OCO2)C(=O)O (configuration not stated) ?
FMDV inh: inactive; HCMV antiviral: inactive; VACV Venus inh: inconclusive; Vaccinia mCherry: inactive

What do the screens show for `CCOC(=O)c1ccc(N2CCN(c3ccc(F)cc3)CC2)c(NC(=O)Nc2ccc(CC)cc2)c1`?
FMDV inh: inactive; HCMV antiviral: inactive; VACV Venus inh: inactive; Vaccinia mCherry: inactive

How did O=S(=O)(NC1CC(NS(=O)(=O)OCC(Cl)(Cl)Cl)C2CCCCC12)OCC(Cl)(Cl)Cl (configuration not stated) do in these assays?
FMDV inh: inconclusive; VACV Venus inh: 11µM; Vaccinia mCherry: inconclusive; HCV inhibitor: inactive

Results for O=C(NCCCN1CCCC1)c1ccc2c(Cl)c3c(nc2c1)CCCC3 ?
FMDV inh: inconclusive; HCMV antiviral: -73.3; VACV Venus inh: inconclusive; Vaccinia mCherry: inactive; HCV inhibitor: 11.2µM

What do the screens show for `Cc1cc(C)c2nc3sc(C(=O)N4CCOCC4)c(N)c3cc2c1`?
FMDV inh: inactive; HCMV antiviral: -94; HCV inhibitor: inconclusive

What do the screens show for `O=C(NCCCN1CCOCC1)c1cc(-c2ccccc2)nc2ccccc12`?
FMDV inh: inactive; HCMV antiviral: inactive; VACV Venus inh: inactive; Vaccinia mCherry: inactive; HCV inhibitor: inactive

What do the screens show for `Cc1ccc(CNC(=O)C2CCCN2S(=O)(=O)c2ccc(Cl)cc2)cc1` (configuration not stated)?
FMDV inh: inactive; HCMV antiviral: inactive; HCV inhibitor: inactive

Assay outcomes from PubChem.
